Data reported in PubChem BioAssay AID686978 (National Center for Advancing Translational Sciences (NCATS), 2013).
In all, about 420,000 compounds went through this assay and about 64,000 (15%) were called active. Not shown: some 27% with an inconclusive outcome. Calls come from the whole dose curve; as a rule, active = well fitted inhibition curve with a large enough effect; inconclusive = small, poorly fitted or top-dose-only effect; inactive = flat fitted curve, though single readings scatter. A selection follows. A call without a number means that no potency is given here.

Assay: qHTS for Inhibitors of human tyrosyl-DNA phosphodiesterase 1 (TDP1): qHTS in cells in absence of CPT; note: nearly all actives have a fitted effect of over 55% in size
Settings: DT40 Tdp1-/- hTDP1 cells, no CPT, ATP luminescence, 48 h; activity change, negative = growth inhibition: at 46.2 µM (top of the series)
Method in brief: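 Luminescent ATP content (CellTiter-Glo) served as the growth readout. Knockout chicken DT40 cells expressing human TDP1 were exposed to compounds without camptothecin for a minimum 48 hr at 37 °C.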
Potency is the fitted concentration of half-maximal effect.

| SMILES | Potency |
| --- | --- |
| Nc1ncc(CN2CCCC(C(=O)Nc3ccc(-c4ccco4)cc3)C2)cn1 (stereo not drawn) | inactive |
| COc1ccc(C2Nc3ccc(NC(=O)COC(C)=O)cc3C(=O)N2Cc2ccccc2)cc1COc1ccc(NC(C)=O)cc1 (stereo not drawn) | 12.6 µM (active) |
| COc1cccc2c1OCC1COc3c(c(=O)n(C)c(=O)n3C)C21 (stereo not drawn) | inactive |
| O=C(CSc1ccccc1)Nc1ccc(C(=O)Nc2cccc(O)c2)cc1 | inactive |
| O=c1c(/C=N/O)coc2ccc(Cl)cc12 | inactive |
| CCOc1ccccc1NC(=O)CCc1nnc2ccc(NCc3ccco3)nn12 | inactive |
| CCN(CC(=O)Nc1c(F)cccc1F)C(=O)CN1c2cccc3cccc(c23)S1(=O)=O | inactive |
| Cc1cccc(S(=O)(=O)N(C)C[C@@H]2OCc3cnnn3CCCC(=O)N([C@H](C)CO)C[C@@H]2C)c1 | inactive |
| CC1(C(=O)NCc2ccccc2)CSCC(=O)N1CCCn1ccnc1 (stereo not drawn) | inactive |
| O=C(O)CCC(=O)Nc1ccc(OCC2CCCO2)cc1 (stereo not drawn) | inactive |
| COc1ccc(OCCCC(=O)NCCc2ccccc2)cc1 | inactive |
| CC(=O)c1cnn(-c2cc(Oc3ccc(F)cc3)ncn2)c1C | inactive |
| Cc1cc(N2CCN(C)CC2)nc2ccc(NC(=S)N3CCOCC3)cc12 | inactive |
| N=C(N)SCc1cccc2ccccc12 | 20.6 µM (active) |
| Cc1ccc(CNC(=O)CC(NC(=O)c2ccccc2)c2ccccc2)cc1 (stereo not drawn) | inactive |
| CNc1nc(=O)n(C2CCCO2)cc1C (stereo not drawn) | inactive |
| O=c1[nH]c2c(c(=O)n1Cc1ccccc1)CCC2 | inactive |
| Fc1ccc2[nH]c3c(N4CCSCC4)ncnc3c2c1 | 9.2 µM (active) |
| O=C(NNc1ccccn1)c1ccc(Cl)nc1 | inactive |
| CCOc1ccc(C(=O)N(Cc2ccc(N(C)C)cc2)C2CCS(=O)(=O)C2)cc1 (stereo not drawn) | inactive |
| OC(CNCc1ccc2c(c1)OCO2)COc1ccccc1 (stereo not drawn) | inactive |
| CN(C)S(=O)(=O)c1cccc(NC(=O)COC(=O)c2cc(=O)[nH]c(=O)[nH]2)c1 | inactive |
| Cc1cc(C)c(C#N)c(SCC(=O)NN2CC(=O)N(c3ccccc3F)CC2=O)n1 | inactive |
| O=S(=O)(NCCc1ccccc1)c1ccccc1 | inactive |
| COCCn1nnnc1C(c1cc2ccc(OC)cc2[nH]c1=O)N1CCc2ccccc2C1 (stereo not drawn) | inactive |
| Cc1ccc(CSCCNC(=O)CN(c2ccc(F)cc2)S(C)(=O)=O)cc1 | inactive |

| SMILES | Potency |
| --- | --- |
| CC(C)(C)C1CCC(NC(=O)c2cnn3c2NC(=C2CC2)C=C3C(F)F)CC1 (stereo not drawn) | 7.94 µM (active) |
| CCC(C(=O)NC1CCCC1)N(C(=O)c1snc(C(N)=O)c1N)c1ccc2c(c1)OCCO2 (stereo not drawn) | inactive |
| CCOC(=O)C1CCCN(C(=O)c2sc3nc(C)nc(N4CCOCC4)c3c2C)C1 (stereo not drawn) | inactive |
| CC(=O)c1c(C)[nH]c(C(=O)OCC(=O)Nc2c(C)n(C)n(-c3ccccc3)c2=O)c1C | inactive |
| O=C(O)c1cc(S(=O)(=O)NC2CCCc3ccccc32)ccc1O (stereo not drawn) | inactive |
| Cc1[nH]c2ccccc2c1C(=O)COC(=O)C(C)C | inactive |
| C/C(=N\NC(=O)OC(C)(C)C)c1ccc[nH]1 | inactive |
| COc1ccc(C2(CNC(=O)Cc3ccc(OC)c(OC)c3)CCCC2)cc1 | 20.6 µM (active) |
| O=C(NCc1ccco1)/C(=C\c1cccc([N+](=O)[O-])c1)NC(=O)c1ccco1 | inactive |
| CCN1CCN(C(=O)N[C@@H](C(=O)N[C@@H]2C(=O)N3[C@@H]2SC(C)(C)[C@H]3C(=O)O)c2ccccc2)C(=O)C1=O | inactive |
| O=C(O)c1ccc(NN=CC2=C(N3CCOCC3)/C(=C/c3ccccc3)CC2)cc1 | 3.26 µM (active) |
| O=C(OCc1ccc([N+](=O)[O-])cc1)C1CC(=O)N(Cc2ccccc2Cl)C1 (stereo not drawn) | inactive |
| CCS(=O)(=O)N1Cc2ccccc2CC1C(=O)Nc1ccc(OC)cc1OC (stereo not drawn) | inactive |
| O=C1C[C@@H]2c3c(cccc3CN1Cc1ccccc1)C[C@@H](O)[C@H]2O | inactive |
| C#CCN(N(C)c1ncc(C(F)(F)F)cc1Cl)S(=O)(=O)c1ccc2ccccc2c1 | inactive |
| O=C(CSc1ncn[nH]1)Nc1nc2c(F)c(F)c(F)cc2s1 | inactive |
| CC(=O)CSc1nc(CCc2ccccc2)c(C#N)c(=O)[nH]1 | inactive |
| COc1ccccc1P(=O)(c1ccccc1)c1ccccc1NC(C)=O (stereo not drawn) | inactive |
| Cc1ncoc1C(=O)NCCC(c1ccccc1)c1ccccc1 | inactive |
| CC(=O)Nc1ccc(NC(=O)C(C)n2c3ccccc3c3nc(=O)cc(C)n32)cc1 (stereo not drawn) | inactive |
| Cc1ccccc1CS(=O)(=O)CC1(O)CCN(C(=O)c2cccc(C(F)(F)F)c2)CC1 | inactive |
| CCC(C)NC(=O)c1cc(Cl)ccc1OC (stereo not drawn) | inactive |
| Cc1ccc(-n2ncc3c2CC(C)(C)CC3NC(=O)Cc2c(C)noc2C)cc1 (stereo not drawn) | 23.1 µM (active) |
| O=c1c2c3c(sc2n(CCN2CCCC2)c(=O)n1Cc1ccccc1)CCCCC3 | 11.6 µM (active) |
| CCc1ccccc1N1C(=O)CN(S(=O)(=O)CC)CC1(C)C(=O)NC1CCCCC1 (stereo not drawn) | inactive |
| Cc1ccsc1C1C(C#N)=C(N)OC2=C1C(=O)CC(C)(C)C2 (stereo not drawn) | inactive |

| SMILES | Potency |
| --- | --- |
| COC(=O)c1ccc(CSc2nncn2N)cc1 | inactive |
| O=C(COc1cccc(Cl)c1)NCc1ccccc1 | inactive |
| Cc1cc(C)c(NC(=O)CSc2nc3nccnc3c(=O)n2CCc2c[nH]c3ccccc23)c(C)c1 | inactive |
| C[N+]1(CCNC(=O)/C=N/O)CCCCC1 | inactive |
| COc1cc(C2C(C(=O)c3sc(C)nc3C)=C(O)C(=O)N2CCN(C)C)cc(OC)c1OC (stereo not drawn) | inactive |
| COc1ccc(OC)c(C(C)NC(=S)Nc2ccc(S(=O)(=O)Nc3ncccn3)cc2)c1 (stereo not drawn) | inactive |
| Cn1c(=N)n(CC(O)c2ccccc2)c2ccccc21 (stereo not drawn) | inactive |
| COc1ccccc1-c1noc(CSc2nc(C)cc(=O)[nH]2)n1 | inactive |
| CCCCCCSc1nsc(N)n1 | inactive |
| CC(=O)Nc1ccc(NC(=O)CN2C(=O)COc3ccc(S(=O)(=O)N4CCCCC4)cc32)cc1 | inactive |
| O=C(C1CCCO1)N1CCN(C(=S)Nc2cccc(Cl)c2)CC1 (stereo not drawn) | inactive |
| Cc1cc[n+](-c2[nH]c(=O)sc2/C=N/NC(=O)c2ccccc2[O-])cc1C | inactive |
| CCCOc1ccc(C(=O)Nc2ccc3oc(-c4cccc(Cl)c4Cl)nc3c2)cc1 | 7.31 µM (active) |
| Cc1ccc(C(=O)OCc2nc(N)nc(Nc3ccccc3C)n2)cc1 | inactive |
| Cc1ccc(N(Cc2cc(=O)[nH]c3ccccc23)C(=O)CCl)cc1 | 2.31 µM (active) |
| CCOC(=O)c1c(C)oc2ccc(N(C(=O)c3ccncc3)S(=O)(=O)c3ccc(CC)cc3)cc12 | 2.91 µM (active) |
| O=C(CCN1C(=O)c2ccccc2C1=O)NNC(=O)c1ccc(Cl)cc1Cl | inactive |
| C[C@H](CO)N1C[C@H](C)[C@@H](CN(C)S(=O)(=O)c2ccc(Oc3ccccc3)cc2)OCc2cn(nn2)CCCC1=O | inactive |
| O=C(Cc1ccccn1)c1ccc(O)cc1O | inactive |
| CCCCn1c(N)c(N(CC(C)C)C(=O)c2cccc(S(=O)(=O)N3CCN(C(C)=O)CC3)c2)c(=O)[nH]c1=O | inactive |
| CCOC(=O)N1CCN(C(=O)c2cc3c(-c4ccc(Cl)cc4)nn(C)c3s2)CC1 | 11.6 µM (active) |
| CCN1C(=O)/C(=C\N2CCN(c3cccc(Cl)c3)CC2)SC1=S | 16.4 µM (active) |
| CCOC(=O)c1sc(NC(=O)CSc2n[nH]c(CC)n2)nc1C | inactive |
| CSc1ccc(NC(=O)Cn2nnnc2-c2ccccc2F)cc1 | inactive |
| COc1cc2nc(SCC(=O)Nc3ccccc3F)n3nc(-c4ccccc4)nc3c2cc1OC | inactive |
| Cc1cc(C)c(S(=O)(=O)N(C)CC(=O)NCC2CCCO2)c(C)c1 (stereo not drawn) | inactive |

| SMILES | Potency |
| --- | --- |
| CCN(CC(=O)Nc1c(F)cccc1F)C(=O)c1ccc(Sc2nncn2C)c([N+](=O)[O-])c1 | inactive |
| C/C(CC(=O)NCc1ccc(Cl)cc1)=N\NC(=O)COc1ccc(C)cc1Br | 3.26 µM (active) |
| COc1ccc(C(O)(C2CCCCC2)C(CN2CCCC2)c2ccccc2)cc1 (stereo not drawn) | 18.4 µM (active) |
| COCCn1c(=O)c(-c2cc(F)cc(F)c2)nc2cncnc21 | inactive |
| O=C(CSc1ccc(Cl)cc1)NC1CC1 | inactive |
| COC(=O)c1ccc(CSc2ccc(S(=O)(=O)N3CCCCC3)cn2)cc1 | inactive |
| CC1CCC2CCCCC2N1C(=O)c1cc([N+](=O)[O-])cc([N+](=O)[O-])c1 (stereo not drawn) | 18.4 µM (active) |
| S=c1[nH]nc(-c2ccc(Cl)cc2)n1CC1CCCO1 (stereo not drawn) | inactive |
| Cc1cccc(N2CCN(c3c(CN4CCCC4)c(=O)oc4ccccc34)CC2)c1C | inactive |
| CCOC(=O)c1c(C)[nH]c(C(=O)OCC(=O)c2ccc(OC)cc2OC)c1C | inactive |
| CC(CC(=O)O)C(=O)c1ccc(Cl)c([N+](=O)[O-])c1 (stereo not drawn) | inactive |
| CCOC(=O)C1CCN(C(=O)CN2C(=O)NC(C)(c3ccc4cc(OC)ccc4c3)C2=O)CC1 (stereo not drawn) | 10.3 µM (active) |
| CCOC(=O)N1C(=O)C[C@](Sc2ccc(C)cc2)(C(=O)OC)[C@H]1c1ccccc1 | inactive |
| O=C(OCC(=O)N1CCc2ccccc21)c1ccc([N+](=O)[O-])cc1 | 29.1 µM (active) |
| CCn1c(C)nc2cc(C(=O)NNS(=O)(=O)c3ccc(C)cc3C)ccc21 | inactive |
| CN(C)CCCN(Cc1cc2cc3c(cc2[nH]c1=O)OCCO3)C(=O)NC1CCCCC1 | inactive |
| CCCCNC(=O)C1CCCNC1=O (stereo not drawn) | inactive |
| COc1ccc(OC)c(-c2c(=O)n(OCc3ccccc3Br)c3ccccc3[n+]2[O-])c1 | 23.1 µM (active) |
| CCCCOc1ccc(N(CC(=O)NC(C)C)C(=O)CCC(=O)Nc2ccccn2)cc1 | inactive |
| O=C(NC12CC3CC(CC(C3)C1)C2)N1CCCC(CO)C1 (stereo not drawn) | inactive |
| Cc1ccc(OCC(=O)N/N=C/c2ccncc2)cc1 | inactive |
| CSc1nc(-c2ccc(F)cc2)nc2c1Cc1c(CO)cnc(C)c1O2 | inactive |
| O=C(NCCN1CCOC1=O)C1CCC(=O)N(CCc2ccc(Cl)cc2)C1 (stereo not drawn) | inactive |
| COc1ccc(Cl)cc1NC(=O)CNc1ccccc1F | inactive |
| CCCNC(=S)NC1CC2CCCC(C1)N2CC(C)C (stereo not drawn) | inactive |
